Data: PubChem BioAssay (NCI)
Compounds without any hit were thinned out: in the full panel of roughly 83,000, 20% have a hit.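 48-hour exposure, single concentration, 96-well plates; percent growth endpoint where 0 means no net growth. Active: below 10.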 Calls of active or inactive are those of the source.

What follows are compounds tested on EKVX NSCLC (assay: NCI-60 one-dose screen, 48 h (100 = growth as untreated, 0 = no growth, -100 = all killed)). Settings: 10 µM.
Description: Growth inhibition of the EKVX human Non-Small Cell Lung tumor cell line is measured as a screen for anti-cancer activity. Cells are grown in 96 well plates and exposed to the test compound for 48 hours. Compounds are tested at a single concentration, which is 10^-5 M for most compounds. The reported endpoint is percent growth (GI% or GIPRCNT), where numbers from 0 - 100% represent growth inhibition, and numbers from -100% - 0 represent cell death. For example, a value of 40 represents 60% growth inhibition. A value of 0 means no net growth occurred over the course of the experiment. A value of -40 indicates 40% of cells at the beginning of the experiment died by the end of the experiment. A value of -100 means all cells are dead at the end of the experiment.
NCI-60 Human Tumor Cell Lines Screen was performed using the standard one-dose NCI protocol, which is described in more detail at https://dtp.cancer.gov/discovery_development/nci-60/default.htm.
Compounds with GIPRCNT values below 10 were considered active. Activity score was based on GIPRCNT using the following formula: […]
Score is 0 for GIPRCNT values of 100 or above, 50 for GIPRCNT values of 0, and 100 for GIPRCNT values of -100.

SMILES | growth
CCOP(=O)(CC(F)(F)C(F)(F)F)OCC | 89.5% (inactive)
COCCOCCOCCOc1ccc(-n2cc(CCCN(CCNc3ccnc4cc(Cl)ccc34)C(=O)CCC(=O)O[C@@H]3O[C@@H]4OC5(C)CC[C@H]6[C@H](C)CC[C@@H]([C@H]3C)[C@@]46OO5)nn2)cc1 | 53.5% (inactive)
COc1cc2cc(C(=O)N3C[C@@H](CCl)c4c3cc(OC(=O)N3CCN(C)[C@@H]5CSSC[C@@H]53)c3ccccc43)[nH]c2c(OC)c1OC | -56.1% (active)
CN(C)CCc1cn(C2CCC2)c2cccc(O)c12 | 94.9% (inactive)
CC(=C\C(=O)Oc1ccc2c3c1OC1C(O)CCC4(O)C(C2)N(CC2CCC2)CCC314)/C=C1\CCCc2ccccc21 (stereo not given) | 49.7% (inactive)
COc1cc2cc(C(=O)N3C[C@@H](CCl)c4c3cc(OC(=O)N3CCN(C(=O)CCC(=O)N5CCN(C)CC5)[C@@H]5CSSC[C@@H]53)c3ccccc43)[nH]c2c(OC)c1OC | -84.6% (active)
COC(=O)C[C@](O)(CCC(C)C)C(=O)O[C@@H]1C(OC)=C[C@]23CCCN2CCc2cc4c(cc2[C@H]13)OCO4 | -23.9% (active)
O=C(/C=C/c1ccccc1)c1nc2ccccc2n1Cc1ccc(F)cc1 | -60.5% (active)
N#C[Se]CC(=O)Nc1cccc(C(F)(F)F)c1 | -94.5% (active)
C[C@H]1[C@H](OC(=O)CCC(=O)N(CCCc2cn(-c3ccc(C#N)cc3)nn2)CCNc2ccnc3cc(Cl)ccc23)O[C@@H]2OC3(C)CC[C@H]4[C@H](C)CC[C@@H]1[C@@]24OO3 | 53% (inactive)
CC1=C(CCC=NNC(N)=O)C2=C(C)C3(CC3)[C@@](C)(O)C(=O)C2=C1 | -25.1% (active)
O=C(NC([Se])=NC1CCCCC1)c1ccccc1 | 19% (inactive)
CCC[Se]C(=O)c1ccc(C(=O)[Se]CCC)s1 | -79.7% (active)
CC12CCC3(CCC(=O)NCCCNc4ccnc5cc(Cl)ccc45)[C@@](C)(OO[C@]3(C)O1)O2 | 4.65% (active)
Cc1c2oc3c(C)ccc(C(=O)N[C@@H]4C(=O)N[C@H](C(C)C)C(=O)N5CCC[C@H]5C(=O)N(C)CC(=O)N(C)[C@@H](C(C)C)C(=O)OC4C)c3nc-2c(C(=O)N[C@@H]2C(=O)N[C@H](C(C)C)C(=O)N3CC(=O)C[C@H]3C(=O)N(C)CC(=O)N(C)[C@@H](C(C)C)C(=O)OC2C)c(N)c1=O (stereo not given in full) | -12.5% (active)
O=C([Se]C1C=CCCC1)c1ccc(C(=O)[Se]C2C=CCCC2)s1 (stereo not given) | -89.9% (active)
CC[C@]12C=CCN3CC[C@@]4(c5ccc(OC)cc5N(C)[C@H]4[C@@](O)(C(=O)OC)[C@@H]1OC(=O)CCC[P+](C1CCCCC1)(C1CCCCC1)C1CCCCC1)[C@@H]32 | 15.4% (inactive)
C[C@H]1[C@H](OC(=O)CCC(=O)Nc2cnccn2)O[C@@H]2OC3(C)CC[C@H]4[C@H](C)CC[C@@H]1[C@@]24OO3 | 38.4% (inactive)
COc1cc(OC)c(S(=O)(=O)N(CCCl)CCCl)cc1C(=O)/C=C/c1ccc(C)cc1 | 89.5% (inactive)
CC1=C2C(=C[C@@](C)(COP(=O)(Oc3ccccc3)Oc3ccccc3)[C@@H]2O)C(=O)[C@@](C)(O)C12CC2 | -52.5% (active)

SMILES | growth
C#CCCCN(CCNc1ccnc2cc(Cl)ccc12)C(=O)CCC(=O)O[C@@H]1O[C@@H]2OC3(C)CC[C@H]4[C@H](C)CC[C@@H]([C@H]1C)[C@@]24OO3 | 42.3% (inactive)
COC(=O)C[C@](O)(CCC(C)C)C(=O)O[C@H]1C(OC)=C[C@@]23CCCN2CCc2cc4c(cc2[C@@H]13)OCO4 | -16.2% (active)
CC1=C(COCCOC(=O)c2ccc(S(=O)(=O)F)cc2)C2=C(C)C3(CC3)[C@@](C)(O)C(=O)C2=C1 | -32.7% (active)
CC1=C(C=O)C2=C(C)C3(CC3)[C@@](C)(O)C(=O)C2=C1 | 68% (inactive)
CC(C)C[C@H](NC(=O)CNC(=O)C[C@H]1O[C@@H]2OC3(C)CC[C@H]4[C@H](C)CC[C@@H]([C@H]1C)[C@@]24OO3)B(O)O | 26.7% (inactive)
CC[C@]12C=CCN3CC[C@@]4(c5ccc(OC)cc5N(C)[C@H]4[C@@](O)(C(=O)OC)[C@@H]1OC(=O)CCCC[P+](c1ccc(C)cc1)(c1ccc(C)cc1)c1ccc(C)cc1)[C@@H]32 | -93.8% (active)
CC[C@]12C=CCN3CC[C@@]4(c5ccc(OC)cc5N(C)[C@H]4[C@@](O)(C(=O)OC)[C@@H]1OC(=O)CCC[P+](c1ccc(C)cc1)(c1ccc(C)cc1)c1ccc(C)cc1)[C@@H]32 | -94.7% (active)
COC(=O)CCn1c(-c2ccc(-n3cc(-c4ccc(O[C@H]5O[C@@H]6OC7(C)CC[C@H]8[C@H](C)CC[C@@H]([C@H]5C)[C@@]68OO7)cc4)nn3)cc2)nc2ccccc21 | 23.5% (inactive)
C[C@H]1[C@H](OC(=O)CCC(=O)N(CCCc2cn(-c3ccc([N+](=O)[O-])cc3)nn2)CCNc2ccnc3cc(Cl)ccc23)O[C@@H]2OC3(C)CC[C@H]4[C@H](C)CC[C@@H]1[C@@]24OO3 | 46.8% (inactive)
CC(=O)Oc1ccccc1C(=O)[Se]C(=NC(C)C)NC(C)C | -94% (active)
O=C(NCCCCC(c1ccc(F)cc1)c1ccc(F)cc1)Nc1ccc([N+](=O)[O-])c(C(F)(F)F)c1 | 4.51% (active)
COc1cc2cc(C(=O)N3C[C@@H](CCl)c4c3cc(OC(=O)N3CCN(C)[C@@H]5CSSC[C@H]53)c3ccccc43)[nH]c2c(OC)c1OC | -86.3% (active)
COc1ccc(/C=C/C(=O)c2nc3ccccc3n2Cc2ccc(Br)cc2)cc1 | 52.5% (inactive)
C[C@H]1[C@H](OC(=O)CCC(=O)N(CCCc2cn(-c3ccc(CN4CCOCC4)cc3)nn2)CCNc2ccnc3cc(Cl)ccc23)O[C@@H]2OC3(C)CC[C@H]4[C@H](C)CC[C@@H]1[C@@]24OO3 | 49% (inactive)
CC(=O)Oc1ccccc1C(=O)NC([Se])=NC1CCCCC1 | -59% (active)
CC[C@@]12CC(C(=O)OC)=C3Nc4cc5c(cc4[C@@]34CCN(C[C@H]3O[C@H]31)[C@@H]24)[C@@H]1[C@H](O5)[C@@H](O)[C@@]2(CC)CC(C(=O)OC)=C3Nc4cc(OC)ccc4[C@@]34CCN1[C@@H]24 | 31.3% (inactive)
CCOC(=O)C1=C(Nc2ccccc2)C(=O)OC12C(=O)Nc1ccccc12 (stereo not given) | 95.2% (inactive)
CC[C@]12C=CCN3CC[C@@]4(c5ccc(OC)cc5N(C)[C@H]4[C@@](O)(C(=O)OC)[C@@H]1OC(=O)CCC[P+](c1ccc(F)cc1)(c1ccc(F)cc1)c1ccc(F)cc1)[C@@H]32 | 58.1% (inactive)
CCOP(=O)(OCC)C(NC(C)=O)C(=O)SCCN (stereo not given) | 100% (inactive)
C=CC[Se]C(=O)c1cncc(C(=O)[Se]CC=C)c1 | -97.9% (active)
